High-throughput results deposited in PubChem by National Center for Advancing Translational Sciences (NCATS).
HT1080 IDH1KD tx: kills HT-1080 cells with IDH1 knockdown. HT-1080 IDH1 knockdown viability, ATP luminescence, 48 h. Potency, µM (series often up to 46.1 µM), usual class: cytotoxic. hit rate 2% among 360,000
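Luminescent ATP read-out (CellTiter-Glo, 10 min at room temperature) after 48 h compound exposure at 37 °C gave viability of IDH1-knockdown HT-1080 cells. Activity was normalised to DMSO and cell-free wells, then fitted as concentration-response curves.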
HT1080-NT tox: kills 2HG-producing HT-1080-NT fibrosarcoma cells | HT-1080-NT fibrosarcoma viability, CellTiter-Glo ATP luminescence, 48 h | Potency, µM (titrated, usually from 46.1 µM), actives largely listed as cytotoxic | hit rate 1.6% among 360,000 | AID 686970;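 also: NT is the 2HG producing partner of a matched IDH1 knockdown line; nearly all actives have a fitted effect of over 55% in size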
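Compounds were tested in concentration-response format on HT-1080-NT cells for 48 hours at 37 degrees C. Cell viability came from CellTiter-Glo luminescence; curves were classified by r2, response magnitude and activity.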
DT40 TDP1 no CPT: qHTS for Inhibitors of human tyrosyl-DNA phosphodiesterase 1 (TDP1): qHTS in cells in absence of CPT | DT40 Tdp1-/- hTDP1 cells, no CPT, ATP luminescence, 48 h | Potency, µM (highest dose often 46.2 µM), most hits filed as inhibitors | hit rate 15% among 420,000 | AID 686978, 2013; also: nearly all actives have a fitted effect of over 55% in size
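Chicken DT40 Tdp1-/- cells complemented with human TDP1, screened without camptothecin (DMSO vehicle only), 400 cells/well. Compounds pin-transferred, cells incubated at 37 °C for at least 48 hr. Growth read as ATP-dependent luminescence (CellTiter-Glo, 30 min at RT).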
ALOX12 inh: inhibitors of human 12S-lipoxygenase ALOX12; AID 1671190; hit rate 1.1% among 580,000; Potency, µM (highest dose often 108 µM), hits mostly inhibitors; purified 12hLO, xylenol orange hydroperoxide absorbance; P18054
Target sequence (P18054 whole entry, looked up): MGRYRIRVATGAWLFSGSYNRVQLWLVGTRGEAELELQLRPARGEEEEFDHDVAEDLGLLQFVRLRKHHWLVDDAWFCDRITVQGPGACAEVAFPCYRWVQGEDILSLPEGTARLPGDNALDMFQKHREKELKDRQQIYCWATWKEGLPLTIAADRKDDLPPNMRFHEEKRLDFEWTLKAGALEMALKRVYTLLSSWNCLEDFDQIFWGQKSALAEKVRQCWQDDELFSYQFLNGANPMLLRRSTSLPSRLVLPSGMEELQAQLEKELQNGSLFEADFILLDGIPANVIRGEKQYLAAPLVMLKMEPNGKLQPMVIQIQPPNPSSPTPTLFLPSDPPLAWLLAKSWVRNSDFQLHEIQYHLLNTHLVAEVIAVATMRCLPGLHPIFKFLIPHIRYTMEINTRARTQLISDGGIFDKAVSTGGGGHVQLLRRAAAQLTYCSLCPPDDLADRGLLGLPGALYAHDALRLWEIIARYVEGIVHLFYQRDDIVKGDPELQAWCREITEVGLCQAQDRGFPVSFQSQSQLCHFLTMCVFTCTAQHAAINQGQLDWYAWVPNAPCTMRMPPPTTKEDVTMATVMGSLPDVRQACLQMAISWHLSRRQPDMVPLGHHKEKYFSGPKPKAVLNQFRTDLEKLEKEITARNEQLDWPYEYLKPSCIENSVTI
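Purified human 12hLO (150 nM final) in 25 mM Hepes, 0.01% Triton X-100, pH 7.0 was preincubated 15 min at room temperature with compound. Then 40 uM arachidonic acid was added, 30 min. Hydroperoxide was read by Fe-XO absorbance ratio 573/405 nm.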
DT40 TDP1 CPT: growth inhibition of DT40 Tdp1-/-;hTDP1 cells with camptothecin (screen for TDP1 inhibitors); chicken DT40 Tdp1-/-;hTDP1 cells + 20 nM CPT, ATP luminescence, 48 h; Potency, µM (series often up to 46.2 µM), actives largely listed as inhibitors; hit rate 12% among 420,000; AID 686979; also: nearly all actives have a fitted effect of over 55% in size
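Cell growth measured by CellTiter-Glo luminescence after a minimum 48 h, 37 C compound exposure with 20 nM CPT in Tdp1-knockout DT40 cells stably expressing hTDP1, seeded 400/well; qHTS titration format.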
IL-1B inflam inh: blocks inflammasome-driven IL-1 beta release; hit rate 4.7% among 360,000; activity change, % at 57.5 µM; THP-1 LPS/ATP IL-1B secretion, AlphaLISA, 16 h; stronger effect = lower value; in the data active = activity change below about -50%; inconclusive = mostly about -30% to -49%
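Secreted IL-1B measured by AlphaLISA bead assay after 16 h compound exposure of THP-1 cells; compounds (final up to 57.5 uM) added 1 h before LPS (250 ng/mL) and ATP (1.25 mM) stimulation; lower signal means less secretion.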
Hits are given with their value; . = inactive; ? = inconclusive; / = no result shown; [ ] = remark or other dose. Only a selection was taken, and hits are over-represented in it overall. Unless noted, calls follow the shape of the dose curve; as a rule, active = well fitted curve in the direction sought with a large enough effect; inconclusive = small, poorly fitted or top-dose-only effect, or another doubt; inactive = no such curve, though single readings can be large; an effect the other way counts as inactive or inconclusive.

SMILES | HT1080 IDH1KD tx | HT1080-NT tox | DT40 TDP1 no CPT | ALOX12 inh | DT40 TDP1 CPT | IL-1B inflam inh
CCOCCCNC(=O)c1c(NC(=O)c2nc(SCC)ncc2Cl)sc2c1CCCC2 | / | / | 10µM | / | ? | /
Cc1nc(N2CCN(c3ccccn3)CC2)c2c(C)c(C(=O)N3CCN(c4ccc(F)cc4)CC3)sc2n1 | . | . | ? | . | ? | -61.6
CC(C)Cn1c(-c2ccc(Br)cc2)c[nH]c1=S | . | . | 15µM | 35µM | 16µM | .
CCOC(=O)c1ccc(S(=O)(=O)N2CCN(C(=O)CSc3nc4ccccc4o3)CC2)cc1 | . | . | 12µM | . | 12µM | .
CCN(CC)S(=O)(=O)c1cccc(NC(=O)COc2ncnc3sc(C)c(C)c23)c1 | / | / | / | . | / | /
COc1ccc(-c2csc(N(CCCN(C)C)C(=O)c3ccc(C)cc3)n2)cc1 | ? | ? | 16.4µM | . | ? | -78.7
CC(=O)c1c(C)[nH]c(C(=O)COC(=O)c2cc(C)oc2C)c1C | . | . | 2.6µM | ? | ? | ?
CC(=O)c1cc(-c2ccc(F)cc2)n(CCC(=O)Nc2cccnc2)c1C | . | . | . | . | . | .
CCN1CSC(=S)N(Cc2ccccc2)C1 | . | . | 4.61µM | . | 2.59µM | -100.2
CCOC(=O)C1=CC[C@@H](c2ccco2)N(S(=O)(=O)c2ccc(C)cc2)[C@H]1C(=O)OCC | . | . | 18µM | . | ? | .
COc1cc(F)ccc1-c1cc(-c2c(C)noc2C)cc2c1C(=O)N(C)C2 | / | / | / | . | / | /
CC1CCCN(C(=S)Nc2ccc(F)cc2)C1 (configuration not stated) | . | . | . | . | . | .
CCc1nn(C(C)C(=O)N2CCN(c3ccc(OC)cc3)CC2)c(=O)c2cc3occc3n12 (configuration not stated) | ? | . | 7.31µM | . | 4.61µM | .
Nc1nc(Cl)nc(NCc2ccccc2)c1[N+](=O)[O-] | / | / | / | . | / | /
O=C(O)c1cccc(NC(=O)c2cn(-c3ccccc3)nc2-c2cc3ccccc3o2)c1 | . | . | ? | ? | ? | .
COc1ccc(C(=O)CC(=O)C(=O)Nc2ccccc2Cl)cc1 | . | . | 10µM | . | 13µM | .
O=C(N/N=C\c1cccc(Cl)c1)c1n[nH]c2c1CCCC2 | . | . | . | . | . | ?
CC(=O)c1ccc(NC(=O)O[C@@H]2CO[C@H]3[C@@H]2OC[C@@H]3n2nnnc2-c2ccc(CN3CCOCC3)cc2)cc1 | / | / | / | . | / | /
CC(C)C1C(=O)N(Cc2cn(CCC3OCCO3)nn2)CCS(=O)(=O)N1Cc1ccc(-c2ccc(F)nc2)cc1 (configuration not stated) | . | . | 16µM | ? | ? | .
Cc1ccc(S(=O)(=O)/N=C2/NC(=O)/C(=C/c3ccccc3)S2)cc1 | ? | ? | ? | 13µM | . | .
CCc1cc(N2CCC(NCCc3cccc(Cl)c3)CC2)nc(C)n1 | / | / | / | . | / | /
O=C(Nc1ccccc1F)c1ccc(COc2ccc(Cl)cc2Cl)o1 | . | . | . | . | . | .
CC(C)NC(=O)NC(=O)CN(C)C(C)C(C)(C)C (configuration not stated) | / | / | / | . | / | /
Cc1ccc(-n2cccc2C=O)cc1C | / | / | / | . | / | /
O=C1NC[C@H](CC2CCCCC2)N(CCc2cccc3ccccc23)C1=O | . | . | 16.4µM | . | ? | .
SMILES | HT1080 IDH1KD tx | HT1080-NT tox | DT40 TDP1 no CPT | ALOX12 inh | DT40 TDP1 CPT | IL-1B inflam inh
CCOc1ccc(Nc2nc(N)nc(CCl)n2)cc1 | ? | 0.82µM | 5.8µM | . | 2.1µM | -96
Cc1ccc(Cl)cc1NC(=O)c1ccccc1OCC(=O)Nc1ccc(Cl)cc1 | . | ? | 5.8µM | . | ? | .
COc1ccc2c(c1)sc(N)[n+]2Cc1cc(C)cc2cccnc12 | 5.2µM | ? | 2.6µM | . | 4.6µM | -52
O=S(=O)(c1ccc(OC(F)(F)F)cc1)N1CCN(Cc2ncc(-c3ccccc3)o2)CC1 | / | / | / | . | / | /
O=C(O)C1CCCN1c1ncnc2ccccc12 (configuration not stated) | . | . | . | ? | . | .
Cc1ccc2c(c1)C(=O)C(=O)N2Cc1ccc(F)cc1 | . | . | 0.92µM | ? | 0.73µM | .
COc1ccc(NS(=O)(=O)c2ccc3c(c2)Cc2ccccc2-3)cn1 | ? | . | ? | . | ? | .
Cc1ccc(NC(=O)C(=O)c2c[nH]c3ccccc23)cc1F | / | / | / | . | / | /
Cc1cc(=O)c(C(=O)N2CCN(S(=O)(=O)c3ccccc3C#N)CC2)nn1-c1ccccc1F | / | / | / | . | / | /
Fc1ccc(SCc2ccnc(Cl)c2)cc1 | / | / | / | . | / | /
COc1ccc(/C=N\NC(=O)COc2ccc(C(C)(C)C)cc2)cc1Cn1nc(C)cc1C | ? | ? | 21µM | . | ? | .
COC(=O)c1ccc(/C=C/C(=O)c2ccc(OC)c(OC)c2)cc1 | ? | ? | ? | / | ? | -58.9
O=C(CSc1nc2ccccc2s1)Nc1ccc(N2CCOCC2)c(Cl)c1 | . | . | 20.6µM | ? | 16.4µM | .
CC(C)C1C(=O)N(Cc2cn(CCC3OCCCO3)nn2)CCS(=O)(=O)N1Cc1ccc(-c2ccc(F)nc2)cc1 (configuration not stated) | . | . | 16µM | . | ? | .
CC(=O)c1ccc(N2CCN(C(=O)CCC(=O)c3cccs3)CC2)cc1 | . | . | . | . | . | .
CN(C)c1ccc(C(c2ccc(N(C)C)cc2)c2ccc([N+](=O)[O-])cc2)cc1 | . | . | ? | . | ? | -50
Cc1cccc(NC(=O)CCN2C(=O)C3C4C=CC(C4)C3C2=O)n1 (configuration not stated) | . | . | 23µM | . | 16µM | .
CCc1ccc2c(c1)-c1ccccc1S(=O)(=O)N2CC(=O)N1CCC(C(N)=O)CC1 | / | / | / | . | / | /
Brc1ccc(-c2cnc(-c3ccccc3)o2)cc1 | / | / | / | . | / | /
CC(=O)N1CCCc2cc(S(=O)(=O)Nc3ccc(C)c(F)c3)ccc21 | / | / | 16µM | . | ? | /
CC(c1ccco1)N(C(=O)COc1ccc(Cl)cc1Cl)c1ccccn1 (configuration not stated) | .[9.24 µM] | ? | 21µM | . | ? | ?
CC(=O)c1ccc(N2C(=O)N(Cc3cc(C)ccc3C)c3ccccc3S2(=O)=O)cc1 | / | / | 18µM | . | 23µM | /
